Results on 21 compounds are retold here after PubChem BioAssay (NCATS).

Results filed as inconclusive are left out. Values without a mark were called inactive. Activity calls are given as the source filed them. The call rests on the fitted dose curve; in most records, active means well fitted cell-killing curve with a large enough effect; inconclusive means small, poorly fitted or top-dose-only effect, or effect the other way; inactive means flat fitted curve, though single readings scatter. Starred links: 1 amine or outer side, 2 acyl side, 3 side chain; linkers in the order of their positions; H or OH if unused. Positions of bridges follow the written chain, without caps; N, C: chain ends. Non-standard residues stand in square brackets, D forms with d. Residues, ends and D or L forms follow the SMILES beside them. ξ: configuration not given here. *: point of attachment. X3 = C[C@@H](Oc1ccc([C@H](N[*:1])C(=O)[*:2])cc1)[C@]1(/C=C\C(=O)[*:3])CO1; d(aIle) = CC[C@H](C)[C@@H](N)C(=O)O; X2 = CC(C)[C@@H](O)C(C)C(=O)*; ξNMeF = CNC(Cc1ccccc1)C(=O)O; ξT = CC(O)C(N)C(=O)O; ξS = NC(CO)C(=O)O
On the % scale 0 is the no-effect control and ±100 the full control effect; potency means the concentration at half of the fitted maximal effect.

This test can be described thus: UWB1.289-WTBRCA1 Cancer Cell Toxicity qHTS against the NCATS CANVASS Library (AID 1347354). The settings on record: UWB1.289-WTBRCA1 viability, CellTiter-Glo luminescence, 72 h; series mostly up to 38.3 µM; activity change, negative = cytotoxicity: at the top concentration. From the text:
Natural products and their derivatives continue to be wellsprings of nascent therapeutic potential. However, many laboratories have limited resources for biological evaluation, leaving their previously isolated or synthesized compounds largely or completely untested. To address this issue, the Canvass library of natural products was assembled (https://tripod.nih.gov/canvass), in collaboration with academic and industry researchers, for quantitative high-throughput screening (qHTS) across a diverse set of cell-based and biochemical assays. The pure (>85% purity by liquid chromatography/mass spectrometry [LC/MS]) Canvass library of 346 natural products were submitted by 45 academic laboratories and companies around the world. We collected pure natural products to circumvent deconvolution and structure elucidation due to time and resource limitations. The library was formatted into 1536-well plates and evaluated in 50 qHTS (in an 11-pnt concentration series) bioassays with broad scope of disease-relevant mechanisms. The resulting data set from 50 different assays was then systematically analyzed to identify overall trends and specific natural products with interesting biological activities. Reported herein are the results of each individual qHTS and their corresponding assay protocol. National Center for Advancing Translational Sciences (NCATS), Rockville, MD National Institute of Health (NIH), Bethesda, Maryland
Cancer Cell Toxicity COV-362, OV-KATE, OV-SAHO, UWB1.289, UWB1.289-WTBRCA1, HEK-293, HPAF-II, Panc-1005, SW1088, and U-118MG-screen protocol. 1. In a 1536 well, white solid bottom tissue culture plates (Corning 7494), corresponding cells (COV-362, OV-KATE, OV-SAHO, UWB1.289, UWB1.289-WTBRCA1, HEK-293, HPAF-II, Panc-1005, SW1088, or U-118MG) were dispensed in each well at a final concentration of 1000 cells / well (6uL volume) using the Multidrop Combi (Thermo Fisher Scientific) dispenser. 2. The plates were incubated for 4 hours at 37 degrees C/5% CO2/95% Rh. 3. Compounds were pin transferred (~23nL volume) via Wako Pin-tool (Wako Automation, Richmond VA) equipped with a 1536 pin head. The assay plates were treated with compounds in an 11-pnt concentration series with a final concentration range of […] to 85uM. 4. Bortezomib was used as a single dose control (0.5mM column 4, rows 1 - 32) at a final concentration of 1.9uM and as a 16pnt titration (1mM; 1:2 dilution; 16-points; n = 2; column 3, rows 1 - 32) with final concentration range of 0.1nM - 3.8uM. 5. The assay plates were incubated for 72 hours at 37 degrees C/5% CO2/95% Rh. 6. 3uL CellTiter-Glo detection reagent was then added to the plates (columns 2 - 48, rows 1 - 32) and incubated at room temperature for additional 15min. 7. Luminescence signal was acquired via the ViewLux plate reader (PerkinElmer) using a clear filter, 2 second exposure and 2x binning settings.
For orientation: qHTS replaces the single test concentration by a dilution series.
On to `c1ccc2nc3c(cc2c1)[nH]c1ccccc13`, for which the “activity change, negative = cytotoxicity” value is -6.28%. Same read-out and setting: then `CC[C@]12C=CCN3CC[C@]4(C(=C(C(=O)OC)C1)Nc1ccccc14)[C@@H]32`, with 2.85%. As to `C=CC(C)(C)[C@@]12C[C@H]3C(=O)N/C(=C\c4cnc[nH]4)C(=O)N3[C@@H]1Nc1ccccc12`, the compound was called inactive. Turning to `CCC(=O)N[C@@H](C[C@H](C)C(Cl)(Cl)Cl)C(=O)N1C(=O)C=C(OC)[C@@H]1C[C@H](C)C(Cl)Cl`, the “activity change, negative = cytotoxicity” value is -19.4%. On to `C=C[C@H]1CN2CCc3c([nH]c4cccc(OC)c34)[C@@H]2C[C@@H]1/C(=C\OC)C(=O)OC`, for which the compound was classed as inactive.

Turning to `COC1=C(C2=C(OC)C(=O)c3cc4c(c(O)c3C2=O)C(=O)O[C@H](C)C4)C(=O)c2c(cc3c(c2O)C(=O)O[C@H](C)C3)C1=O`, the “activity change, negative = cytotoxicity” value was -13.9% [at 12.8 µM]. Take `CC[C@H](C)[C@H]1NC(=O)[C@@H](NC(=O)C(C)[C@H](O)C(C)C)[C@@H](C)OC(=O)C2COC(=O)CNC(=O)/C=C\[C@]3(CO3)[C@@H](C)Oc3ccc(cc3)[C@H](NC1=O)C(=O)N(C)C(Cc1ccccc1)C(=O)NC(C(C)O)C(=O)N2` (stereo partly specified) (X2-T[d(aIle)][X3][ξNMeF][ξT][ξS]; ester 1-C; linker 3-6 via G): the “activity change, negative = cytotoxicity” value is 3.52% [at 22.9 µM]. On to `CC[C@H]1CN2CCc3c([nH]c4cccc(OC)c34)[C@@H]2C[C@@H]1/C(=C\OC)C(=O)OC`, for which the “activity change, negative = cytotoxicity” value was 2.68%. For `CCCC[C@@H]1CC[C@H]2CCCC(CCCO)N12` (stereo partly specified), the “activity change, negative = cytotoxicity” value is 0.358%.

Consider `CC[C@@H]1CN2CCC3(Nc4cccc(OC)c4C3=O)[C@@H]2C[C@@H]1/C(=C\OC)C(=O)OC` (stereo partly specified), for which the outcome was inactive. As to `C1=C2CCCN[C@H]2C2CC1[C@H]1CCCCN1C2` (stereo partly specified), the “activity change, negative = cytotoxicity” value was 12.8%.

Consider `C[N+](C)(C)CCc1c[nH]c2ccccc12`, for which the compound was classed as inactive. On to `C=C[C@]12C=CCN3CC[C@@]4(c5ccccc5NC(=O)[C@@H]4C1)[C@@H]32`, for which the outcome was inactive. Regarding `CCCCC1CC[C@H]2CCCC(CCC)N12` (stereo partly specified), the “activity change, negative = cytotoxicity” value is -10%. The same measure, in the same setting: the value for `CCCC[C@@H](C)/C=C1/CN2CCC[C@H]2[C@@](C)(O)[C@@H]1O` was -4.17%; that for `C/C=C1/CN2CC[C@]34C(=C(C(=O)OC)[C@H]1C[C@H]23)Nc1ccccc14` was 4.47%. Regarding `CO[C@@H](/C=C/CC/C=C/C(=O)O)[C@@H](O)[C@H](C)/C=C(\C)[C@H](O)[C@H](C)C(=O)CCCC1CC(=O)NC(=O)C1`, the “activity change, negative = cytotoxicity” value is 0.673%. Regarding `C/C=C(\C)C(=O)O[C@@H]1[C@@H](O)[C@@H]2O[C@H]3[C@H](O[C@@H](CCCCC)CCCCCCC(=O)CCC(=O)OC[C@@H](O2)[C@H]1OC(=O)/C=C/c1ccccc1)O[C@H](C)[C@H](OC(C)=O)[C@@H]3O`, the “activity change, negative = cytotoxicity” value is -22.5%. The same measure, in the same setting: the value for `C/C=C1/CN2CC[C@@]34c5ccccc5N(C)[C@@H]3[C@@H]2C[C@@H]1[C@H]4C(=O)OC` was -5.1%; that for `C=CC(C)(C)[C@@]12C[C@H]3C(=O)N/C(=C/c4cnc[nH]4)C(=O)N3[C@@H]1Nc1ccccc12` was 1.16%. Take `C=C(C)[C@H]1C(=O)c2c3c(cc4c5c(n1c24)[C@@]1(C)[C@@H](CC[C@H]2[C@](C)(/C=C/C=C(\C)C(=O)O)[C@@H](O)CC[C@@]21C)C5)C1=CC(C)(C)OC(C)(C)[C@H]1[C@@H]3O`: the Potency is 18.8 µM (active).
